In assay [1] the test system is CAMK1D.
Assay [2] relates to CAMK1.
Assay [3] deals with CAMK2G.
For assay [4], the system named is CAMKK1.
For assay [5], the system named is T1, CDC2L1.
T1 construct: gene CDK11B

Assay [6] concerns CDK9.
Assay [7] deals with CDC2L2.
Assay [8] concerns CDK2.
Assay [9] concerns CDK5.
Assay [10] concerns CDK7.
Assay [11] deals with CDK8.
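Also: kd values determined as follow-up on hits from a single-replicate KINOMEscan panel screen.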

Regarding `O=C1NC(=O)C(c2ccc(Cl)cc2)=C1Nc1ccc(O)cc1` [SB-340867], the Kd in assay [1] and in assay [2] was over 10 µM throughout. Consider `COc1cccc(CNC(=O)NC2CCN(c3ccnc(Nc4ccc(F)cc4)n3)C2)c1` (centres unmarked) [GSK1379723], for which, in assay [3], the Kd is over 10 µM. Consider `CN1c2ccc(-c3ccc(C(N)=O)cc3)cc2-c2[nH]ncc2S1(=O)=O`, for which, in assay [4], the Kd was over 10 µM.

Consider `Cc1c(Cn2c3ccccc3n3c(=O)cc(N4CCOCC4)nc23)cccc1C(F)(F)F` [GSK2306394], for which the Kd in assay [5] and in [6] was over 10 µM each time. Take `Cc1nccc(-c2c(-c3ccc(F)cc3)ncn2CCCN2CCOCC2)n1.Cl` [SB-282975]: the Kd in assay [5] and in assay [6] was over 10 µM each time.

`CC(=O)c1c(C)c2cnc(Nc3ccn(C)n3)nc2n(C2CCCC2)c1=O` had a Kd in assay [7] of over 10 µM. As for `COC(=O)C(NC(=O)NC1CCN(c2ccnc(Nc3ccc(F)cc3)n2)C1)c1ccccc1` (centres unmarked) [GSK1379712], the Kd in assay [8] is over 10 µM. Take `Cc1ccc(-c2nc(Nc3ccncc3)c3ccccc3n2)s1` [GSK189015]: the Kd in assay [9] was over 10 µM. As for `Nc1cccc(-c2ccc3c(N)n[nH]c3c2)n1` [GSK2192730], the Kd in assay [10] was over 10 µM. `O=C(Nc1n[nH]c2nc(-c3ccco3)c(Br)cc12)C1CCN(Cc2ccccc2)C1.O=C(O)[C@H](O)[C@@H](O)C(=O)O` (centres unmarked) [SB-742034] gave a Kd in [10] of 1.1 µM.

`Cc1cnc(N)c(/C=C/c2cncc(C(=O)NCCc3ccc(Cl)cc3Cl)c2)c1.Cl` [GSK190937]: binding in assay [11] was put at a Kd of 1.1 µM.

The Kd is the equilibrium constant for the complex coming apart. Lower therefore signals higher affinity.

These data come from paper PMC5540273 (PLoS ONE, 2017).
